# Data from the supplement of paper PMC6555819.
# System: VDR:RXRa (NR concentration 270 nM, RXRa partner concentration 90 nM)
# Experiment: PBM binding z-score (relative to random genomic background probes); higher = stronger binding; sequences stand for … in GC…GCGATTGACAGCGTAGAATGAAGG
# Method: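 Protein-binding microarray (Agilent 4x180K custom design, double-stranded 60-nt probes: 5' GC cap, 34-nt variable region, 24-nt constant primer region; full probe sequence given). Purified or IVT nuclear receptor:RXRα heterodimers (3:1 NR:RXRα, mostly 270:90 nM) or homodimers were incubated for 1 h in PBS with 2% milk and no ligand, then detected with Alexa488 antibodies. Fluorescence from o1-orientation probes (~5 replicates averaged) was converted to z-scores against 500 random hg19 background probes. Variable regions are seed direct-repeat (DR0–DR5) sites, all their single-nucleotide variants and half-site ablations.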
row,Sequence,PBM binding z-score
1,TTACCAAGGTGAGCGGAGGTCGTTGATCCAACTC,3.36
2,TCTAGTTGGTCAAAGGTCACACAATCGAAATGCG,5.52
3,TCGAGTAGGGTAGTCGGGGCATTCAGCCAACATA,0.167
4,GTACAAAGGTGAATAGGTCGTTGATGAGTAGGCG,2.18
5,CGAACTAGGTCAAGGACATTGAATCTCCGCACGC,1.73
6,TCTAGCAGGCCAGAGTGTCACTCAAGAGGTACGG,-0.00537
7,CCGACTGGTGCATAAGGTTACCATAAGCCAGCCC,0.347
8,ACCGAAAGGTCGACGAGGTGAGTATACACCGTTT,5.14
9,TCTATTAATTGAAGGGCAACCGACGAGTCCGTTT,1.05
10,TTACCAAGGTGAAAGGTCGTGGATGCACGCCTTG,3.28
11,GCTAGCAGGCTATTTGGGTCACTCAATGACGGGC,0.0221
12,TGAATGAGGTTAAAAGATCAGGGAACGTTGCAAA,1.45
13,CATAGAGGGTCAGCTAGGCCAGAGTAGGGACGGC,2.69
14,GCTCGGAGGCCAAGGTCAGAGCTTTGTCCGTAGA,1.16
15,ATCGAACGGTCGAAGGTGAGTATACCCACCCGAA,-0.202
16,ATATGTAGGTTAAGGGTCATTCGGGTTGGTTCGC,6.18
17,CTCGAAAGGTCGGTTGAGGTGAGTTTACGGATAA,3.29
18,GCTTGCAGGCCATTTGGGTCACTCAATGACGGGC,1.08
19,TCTCGGAGAACACGAAGGTCAGAGCTTTCCAGAG,0.885
20,TAGCCTAGGTCATGAGCCAGTATACCACGCGAAC,1.88

row,Sequence,PBM binding z-score
1,ATCTCTAGATAAAGTTCAGTGAAAGATCGATAGA,1.03
2,CGAACGAGGGCATGAGTTCATAGCAAATGCCGAT,5.62
3,TCTTGTAGATCAAGCAGGTCAAGAAAGCCTGAGT,2.28
4,ATCGAAAGTTCGAGGTGAGTATAGAGAAAGGGAA,1.16
5,CAAACTAGGTCAAAGTTCAAAGTCGAGCCAACCA,6.12
6,CGTCCAGGGTCATAGGAGGTCAGTGAAGACAGAT,6.65
7,CCTAACGGGTCACTGACAGGTTATAGCATTTGGA,3.21
8,TCTAGTTGGTCAAAGGTCACACTCTCGAAATGCG,5
9,CAGCCTTGGTCAGGGCCAGTATAGGAGGAACGTT,-0.707
10,AGAATGAGGCTAAGATCAGGGAAACAGAATACAT,-0.231
11,ACTAGCAGGCCAAGTTTGTGTCACTCAAACAAAG,-0.313
12,AGTCAAAGTTCAGGACGAGGTATCGTAAAGCACG,2.29
13,GCTGCTAGGTCACGTTGGTCAGCTAACGGGTACG,2.29
14,CCAACTGGGGCAAAGGTTACCATACTCAGTACGA,1.7
15,AGAACGAGGGCAATGATTTGATAGCACGGGTGGC,0.334
16,CCTTACGGGTCACTGACAGGTGATAGCATTTGGA,4.2
17,GCTTACGGGTCAAGGGTTATAGCATGAATAGAAT,4.33
18,ATACCAAGGTGATCGTGAGGACGTTGATACTAAC,0.664
19,GGAACGAGGGCATTCGCGTTGATAGCATGGCGAT,1.53
20,CTCGAAAGGTCGGTTGACGTGAGTATACGGATAA,1.02
